Source: PubChem BioAssay AID2267 (National Center for Advancing Translational Sciences (NCATS), 2010)
The list shows a part of the results. Inconclusive results are not listed. Active and inactive are the calls of the source. The call rests on the fitted dose curve; in most records, active means well fitted inhibition curve with a large enough effect; inconclusive means small, poorly fitted or top-dose-only effect, or effect the other way; inactive means flat fitted curve, though single readings scatter.

These compounds were tested against Pyruvate kinase PKM (Homo sapiens) (UniProt P14618) (assay: Secondary assay for Inhibitors of Human Pyruvate Kinase M2 isoform). Conditions: purified hPK-M2, LDH-coupled NADH fluorescence kinetic.
Pyruvate kinase PKM (Homo sapiens), sequence (P14618 whole entry, looked up, canonical isoform): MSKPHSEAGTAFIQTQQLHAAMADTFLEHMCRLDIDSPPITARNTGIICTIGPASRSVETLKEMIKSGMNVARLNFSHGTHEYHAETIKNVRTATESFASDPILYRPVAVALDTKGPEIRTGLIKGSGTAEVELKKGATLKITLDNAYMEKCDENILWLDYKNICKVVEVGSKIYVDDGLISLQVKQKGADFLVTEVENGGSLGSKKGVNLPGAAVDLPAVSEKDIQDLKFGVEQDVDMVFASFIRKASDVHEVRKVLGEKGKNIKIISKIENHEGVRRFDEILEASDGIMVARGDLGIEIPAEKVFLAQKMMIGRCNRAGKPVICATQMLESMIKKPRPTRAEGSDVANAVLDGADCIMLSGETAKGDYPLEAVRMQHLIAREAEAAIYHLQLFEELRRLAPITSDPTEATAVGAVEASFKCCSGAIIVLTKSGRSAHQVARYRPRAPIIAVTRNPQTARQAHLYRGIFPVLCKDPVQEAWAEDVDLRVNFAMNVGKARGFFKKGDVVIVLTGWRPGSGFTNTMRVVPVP
Excerpt: NIH Chemical Genomics Center [NCGC] Matthew G. Vander Heiden, M.D., Ph.D. [Harvard Medical School, 77 Avenue Louis Pasteur, Boston, MA 02115] MLPCN Grant: 1 R03 MH085679-01 NCGC Assay Overview: Human pyruvate kinase muscle 2 (hPK-M2)enzyme was supplied as a highly purified (>95% pure) preparation from Harvard Medical School and a secondary assay was used to evaluate compounds. This assay couples the formation of pyruvate from hPK-M2 using lactate dehydrogenase (LDH) and NADH. The depletion of NADH is followed in a fluorescent-based kinetic assay that follows the formation of pyruvate to lactate, as catalyzed LDH (described by Hannaert et al., 2002)1 Pyruvate kinase substrates, PEP and ADP, were present in the assay at 0.1 mM and 4 mM respectively. In this kinetic assay initial rates were determined by following the fluorescence of NADH depletion.
NCGC Assay Protocol Summary: Three uL of substrate mix (final concentration, 50 mM Tris-Cl pH 8.0, 200 mM KCl, 15 mM MgCl2, 0.1 mM PEP, 4.0 mM ADP, and 0.2 mM NADH) was dispensed into black-solid 1536 well plates. 23 nL of compounds were delivered by a pin tool and 1 uL of enzyme mix (final concentrations, 10 nM hPK-M2 and 1 uM of LDH) was added. Plates were immediately placed in ViewLux (Perkin Elmer) and NADH fluorescence was determined at 30 second exposure intervals for between 3 and 6 minutes. Data were normalized to the basal signal.
`Cc1ccc(-c2nc3ccccn3c2Nc2ccc(F)cc2)o1` was tested, and the Potency was 7.3 µM (active).
